Where “and” joins values, the source holds several entries; their conditions need not be identical. Equal values may be shown once. Inconclusive results are not listed. Some structures have more than one record in an assay (separate samples or runs), and their calls can disagree. Calls of active or inactive are those of the source. Calls follow the shape of the dose curve; as a rule, active = well fitted cell-killing curve with a large enough effect in the repeat runs; inconclusive = weak or mixed curves; inactive = flat fitted curve, though single readings scatter.
% is scaled to controls: 0 for no effect and ±100 for the full control effect; potency is read from the fitted curve at half-maximal effect.

The nature of this experiment: qHTS assay for small molecule agonists of the antioxidant response element (ARE) signaling pathway measured by Nrf2-dependant transcriptional activity - cell viability counter screen (AID 720653). As to conditions: ARE-bla HepG2 viability, CellTiter-Glo ATP luminescence, 16 h; max response: active compounds read low. An excerpt: National Center for Advancing Translational Sciences [NCATS] NIH Chemical Genomics Center [NCGC] U.S. Environmental Protection Agency [EPA] National Institutes of Environmental Health Sciences [NIEHS] National Toxicology Program [NTP] Assay Overview: Oxidative stress has been implicated in the pathogenesis of a variety of diseases ranging from cancer to neurodegeneration. The antioxidant response element (ARE) signaling pathway plays an important role in the amelioration of oxidative stress. The CellSensor ARE-bla HepG2 cell line (Invitrogen) can be used for analyzing the Nrf2/antioxidant response signaling pathway. Nrf2 (NF-E2-related factor 2) and Nrf1 are transcription factors that bind to AREs and activate these genes. The CellSensor ARE-bla HepG2 cell line contains a beta-lactamase reporter gene under control of the Antioxidant Response Element (ARE) stably integrated into HepG2 cells. The activation of the report gene under culture conditions can be detected by fluorescence intensity. The cytotoxicity of the compounds against the ARE-bla HepG2 cell line was quantified by measuring the intracellular ATP content.
Assay Protocol Summary: ARE-bla HepG2 cells were dispensed at 2,000 cells/5 ul/well in 1536-well black wall/clear bottom plates using a Multidrop Combi (ThermoFisher Scientific, Waltham, MA) dispenser. After the assay plates were incubated at 37C/5% CO2 for 5 hrs, 23 nL of compounds dissolved in DMSO, positive controls or DMSO only was transferred to the assay plate by a pintool work station (Kalypsys, San Diego, CA). The plates were incubated at 37C/5% CO2 for 16 hrs. After 1 uL of LiveBLAzer B/G FRET substrate was added using a Flying Reagent Dispenser (FRD) (Aurora Discovery, San Diego, CA), the assay plates were incubated at room temperature for 2 hrs. The fluorescence intensity was measured by an Envision (PerkinElmer, Shelton, CT) plate reader. Cell viability using CellTiter Glo viability assay (Promega, Madison, WI) was also measured by adding 4 ul/well of CellTiter-Glo reagent into the same assay plate using a FRD. After 30 min incubation at room temperature, the luminescence intensity in the plates was measured using a ViewLux (PerkinElmer) plate reader.
Turning to `CCCCCCCCOC(=O)c1ccccc1C(=O)OCCCCCCCC`, the max response is -5.46% (inactive) and -4.31% (inactive). `C[C@]12CCC(=O)C[C@@H]1CC[C@@H]1[C@@H]2CC[C@]2(C)[C@@H](O)CC[C@@H]12`: the max response was -16.7% (inactive) and -5.79% (inactive). Consider `O=C1CCO1`, for which the max response was 5.4% (inactive).

`CC[C@H](C)[C@H]1O[C@]2(C=C[C@@H]1C)C[C@@H]1C[C@@H](C/C=C(\C)[C@@H](O[C@H]3C[C@H](OC)[C@@H](O[C@H]4C[C@H](OC)[C@@H](O)[C@H](C)O4)[C@H](C)O3)[C@@H](C)/C=C/C=C3\CO[C@@H]4[C@H](O)C(C)=C[C@@H](C(=O)O1)[C@]34O)O2`: the Potency is 39.8 µM (active). As for `O=c1[nH]c(=O)n(Cl)c(=O)n1Cl`, the max response is -11% (inactive).

On to `O=C1C2CC=CCC2C(=O)N1SC(Cl)(Cl)Cl` (stereo not given), for which the max response was -23.3% (inactive) and the Potency is 28.2 µM (active). As to `ClC(Cl)(Cl)Cl`, the max response is 14.9% (inactive) and -6.99% (inactive). Same read-out and setting: as for `Oc1cc(Cl)c(Cl)cc1Cl`, the figure is 4.14% (inactive) and 5.09% (inactive); as for `CCCCCl`, -3.38% (inactive). Still for that read-out and setting: as for `O=CC=O`, the figure is 0.354% (inactive); as for `[O]=[Cr](=[O])([OH])[O][Cr](=[O])(=[O])[OH]`, -23.9% (inactive); as for `C#CCN1CC(=O)N(COC(=O)C2C(C=C(C)C)C2(C)C)C1=O` (stereo not given), 2.56% (inactive). The same measure, in the same setting: as for `ClC1C(Cl)C(Cl)C(Cl)C(Cl)C1Cl` (stereo not given), the figure is -5.28% (inactive) [middle of 4 runs]; as for `O=C(NCNC(=O)NC1C(=O)NC(=O)N1CO)NC1C(=O)NC(=O)N1CO` (stereo not given), 1.81% (inactive); as for `O=[N+]([O-])c1ccccc1`, -3.95% (inactive) and -3.49% (inactive). `NNC(N)=O`: the max response is 4.7% (inactive). Regarding `CCOC(=O)c1ccccc1C(=O)OCC`, the max response is 8.89% (inactive) and -10.7% (inactive) and -8.42% (inactive). Still for that read-out and setting: the value for `O=[N+]([O-])C(Br)(CO)CO` was -12.6% (inactive). For `C[C@H]1CC[C@@H]2[C@@H](C)[C@H]3[C@H](C[C@H]4[C@@H]5CC=C6CC(O[C@@H]7O[C@H](CO)[C@H](O)[C@H](O[C@@H]8O[C@H](CO)[C@@H](O)[C@H](O)[C@H]8O)[C@H]7O[C@H]7O[C@@H](C)[C@H](O)[C@@H](O)[C@H]7O)CC[C@]6(C)[C@H]5CC[C@]34C)N2C1` (stereo not given in full), the Potency was 44.7 µM (active). For `CCOP(=O)(OCC)O/C(=C/Cl)c1ccc(Cl)cc1Cl`, the max response was -18.8% (inactive) and -8.15% (inactive).

Take `[O]=[Cd]`: the max response was -0.962% (inactive). Turning to `ClC=C(Cl)Cl`, the max response is -6.12% (inactive) and -5.8% (inactive).

As to `O=C/C=C/c1ccccc1`, the max response was 12.8% (inactive) and -6.35% (inactive). Same read-out and setting: the value for `COCC(C)N(C(=O)CCl)c1c(C)csc1C` (stereo not given) was -1.95% (inactive); that for `O=[N+]([O-])c1ccc(F)c([N+](=O)[O-])c1` was -6.71% (inactive); that for `COC1=CC(=O)O[C@@H](/C=C/c2ccccc2)C1` was 4.02% (inactive). Still for that read-out and setting: as for `O=C(O)c1cc[c]([Hg][Cl])cc1`, the figure is 8.27% (inactive).

Consider `[Cl-].[Cl-].[Hg+2]`, for which the max response is -13.5% (inactive).

For the compound `N#CN`, the max response was -18.5% (inactive). Turning to `C[C@H]1CCC[C@H](O)CCCCCc2cc(O)cc(O)c2C(=O)O1`, the max response was -13.4% (inactive). Still for that read-out and setting: as for `Clc1ccccc1Cl`, the figure is 1.42% (inactive); as for `ClCC1CO1` (stereo not given), -2.98% (inactive). For `CC(C)(C)c1cc(O)ccc1O`, the max response was 21.5% (inactive) and -0.658% (inactive) and -3.53% (inactive). Turning to `O=C1C[C@@H]2OCC=C3CN4CC[C@]56c7ccccc7N1[C@H]5[C@H]2[C@H]3C[C@H]46`, the max response was -11.2% (inactive). The same measure, in the same setting: the value for `O=C(O)C(Cl)(Cl)Cl` was -1.81% (inactive) and -2.86% (inactive). In the case of `C[CH2][Hg][S]c1ccccc1C(=O)O`, the Potency is 44.7 µM (active). With `S=C=S`, the max response was -6.45% (inactive).

`COc1ccc2c(c1OC)C(=O)OC2C1c2cc3c(cc2CCN1C)OCO3` (stereo not given): the max response was -15.1% (inactive). The same measure, in the same setting: as for `O=Cc1ccco1`, the figure is -4.31% (inactive).
